About 1,200 (92%) of roughly 1,300 compounds were called active. The set was probably picked from earlier hits. This is one part of the list. Entries with a potency or affinity are not part of this list. Records with an inconclusive call do not appear. A number with no mark means an inactive call. No rule for the calls is given here.
test: P. falciparum Dd2 growth inhibitors, dose response, SYBR Green, cherry-picked samples (AID 1159567); settings: Plasmodium falciparum Dd2 growth, SYBR Green fluorescence; series mostly up to 19.5 µM; activity change, negative = inhibition: at the top concentration

| Compound | activity change, negative = inhibition |
| --- | --- |
| O=C(O)C[C@@H]1C[C@@H]2c3cc(NS(=O)(=O)c4ccccc4)ccc3O[C@@H]2[C@H](CO)O1 | -11.2% |
| C[C@@H]1CN([C@@H](C)CO)C(=O)c2cc(NC(=O)C3CC3)ccc2O[C@H]1CN(C)CC1CCCCC1 | -17.9% |
| CCC(=O)N[C@H]1C=C[C@H](CC(=O)NCC2CCCCC2)O[C@@H]1CO | -5.23% |
| C[C@H]1CN([C@@H](C)CO)C(=O)CCCn2nncc2CO[C@H]1CN(C)C(=O)Nc1ccc(N2CCCCC2)cc1 | -18.3% |
| C[C@H]1CN([C@@H](C)CO)C(=O)CCCn2cc(nn2)CO[C@@H]1CN(C)C(=O)Nc1ccc(N2CCCCC2)cc1 | -18.6% |
| COc1cccc(CNC(=O)[C@H]2[C@H](CO)[C@H]3Cn4c(cccc4=O)[C@@H]2N3C(=O)C2CCCC2)c1 | -12.2% |
| O=C(c1cccnc1)N1CC2(C1)[C@@H](c1ccccc1)[C@@H](CO)N2C(=O)CC1CC1 | -16.6% [at 21 µM] |
| COc1ccc(CNC(=O)C[C@H]2C=C[C@@H](NS(=O)(=O)c3cccc(OC)c3)[C@@H](CO)O2)cc1 | -19.1% [at 21 µM] |
| C[C@H](O)C#Cc1cnc2c(c1)C(=O)N([C@@H](C)CO)C[C@@H](C)[C@@H](CN(C)C(=O)Cc1ccncc1)O2 | -11.8% |
| O=C(Nc1ccc(F)cc1)N1C[C@H]2[C@@H](c3ccccc31)[C@@H](CO)N2Cc1cocn1 | -26% |
| O=C(Nc1ccccc1F)N1C[C@@H]2[C@H](c3ccccc31)[C@H](CO)N2C(=O)C1CCOCC1 | -23.9% |
| CN(C)CC#Cc1ccc([C@@H]2[C@H](CO)N3C(=O)CN(C(=O)Cc4cccnc4)C[C@@H]23)cc1 | -3.25% |
| COc1ccc(CN(C)C[C@@H]2OCc3cn(nn3)CCCC(=O)N([C@H](C)CO)C[C@H]2C)cc1 | -7.11% |
| C[C@@H]1CN([C@@H](C)CO)C(=O)c2c(c3ccccc3n2C)-c2ccccc2CO[C@H]1CN(C)Cc1ccc(Cl)c(Cl)c1 | -15.5% [at 21 µM] |
| O=C1CN(Cc2ccc(F)cc2)C[C@@H]2[C@@H](c3ccc(Br)cc3)[C@H](CO)N12 | -20.1% [at 21 µM] |
| Cc1noc(C)c1NC(=O)Nc1ccc2c(c1)C(=O)N([C@H](C)CO)C[C@@H](C)[C@@H](CN(C)S(C)(=O)=O)O2 | -10.7% |
| COc1ccc2c3c([nH]c2c1)[C@@H](CO)N(C(C)=O)CC31CN(C(=O)CN2CCOCC2)C1 | -8.81% |
| COCC(=O)N1CC2(C1)CN(C(=O)CN1CCOCC1)[C@@H](CO)c1c2c2ccc(OC)cc2n1C | -8.46% |
| COCC(=O)Nc1ccc2c(c1)OC[C@@H](C)N(C(=O)NC(C)C)C[C@@H](C)[C@@H](OC)CN(C)C2=O | -13.3% |
| CCCNC(=O)Nc1ccc2c(c1)C(=O)N(C)C[C@H](OC)[C@@H](C)CN(C(=O)C1CCOCC1)[C@@H](C)CO2 | -5.93% |
| COc1ccccc1S(=O)(=O)N(C)C[C@H]1OCc2cn(nn2)CCCC(=O)N([C@@H](C)CO)C[C@@H]1C | -3.07% |
| CO[C@H]1CN(C)C(=O)c2ccc(NC(=O)CC(F)(F)F)cc2OC[C@@H](C)N(CC2CC2)C[C@H]1C | -17.4% [at 21 µM] |
| COc1ccc2c3c(n(C)c2c1)[C@H](CO)N(Cc1cccnc1)CC31CN(C(=O)NC(C)C)C1 | -10.2% |

| Compound | activity change, negative = inhibition |
| --- | --- |
| N#C[C@H]1[C@@H](c2ccccc2-c2ccccc2F)[C@@H](CO)N1C(=O)C1CCOCC1 | -3.56% |
| N#C[C@@H]1[C@H](c2ccccc2-c2ccccc2F)[C@H](CO)N1C(=O)C1CCOCC1 | -20.2% |
| N#C[C@@H]1[C@@H](c2ccccc2-c2ccccc2F)[C@H](CO)N1C(=O)C1CC1 | -22.6% |
| C[C@@H]1CN([C@H](C)CO)C(=O)c2cc(NC(=O)CCC(F)(F)F)ccc2O[C@H]1CN(C)C(=O)NC1CCCCC1 | -20% |
| C[C@H](CO)N1C[C@H](C)[C@@H](CN(C)C(=O)CCCN(C)C)OCc2cnnn2CCCC1=O | -3.7% [at 21 µM] |
| O=C(C[C@@H]1C=C[C@@H](NC(=O)C2CCC2)[C@H](CO)O1)NC1CCC1 | -9.66% |
| CN1C(=O)c2cc(NC(=O)c3ccc4c(c3)OCO4)ccc2OC[C@@H]2O[C@@H](CC(=O)O)CC[C@@H]21 | -0.896% |
| CO[C@@H]1CN(C)C(=O)c2cc(NC(C)=O)ccc2OC[C@@H](C)N(C(=O)Cc2cccnc2)C[C@H]1C | 22.8% |
| COCC#Cc1ccc([C@H]2[C@H](CO)N3C(=O)CN(C(=O)CN4CCOCC4)C[C@@H]23)cc1 | -30.4% |
| CN(C)CC(=O)Nc1ccc2c(c1)[C@@H]1C[C@H](CC(=O)N3CCOCC3)O[C@@H](CO)[C@@H]1O2 | -1.66% |
| C[C@H]1CN([C@@H](C)CO)C(=O)Cc2cc(NC(=O)CCC(F)(F)F)ccc2O[C@H]1CN(C)S(C)(=O)=O | 12.8% [at 21 µM] |
| CN(C)C(=O)c1cccc(-c2ccccc2[C@@H]2[C@@H](C#N)N(C(=O)C3CC3)[C@H]2CO)c1 | -19.9% |
| COCC(=O)N1[C@@H](C#N)[C@H](c2ccccc2-c2ccccc2)[C@@H]1CO | -22.4% [at 21 µM] |
| COCC(=O)N1[C@H](C#N)[C@@H](c2ccccc2-c2ccccc2)[C@H]1CO | -11.9% |
| CO[C@H]1CN(C)C(=O)c2ccc(NS(=O)(=O)CC(F)(F)F)cc2OC[C@H](C)N(C)C[C@@H]1C | 1.24% [at 21 µM] |
| CO[C@H]1CN(C)C(=O)c2cc(NS(=O)(=O)c3ccccc3C)ccc2OC[C@H](C)N(C)C[C@H]1C | -44.6% |
| O=C(C[C@H]1C=C[C@H](NC(=O)Cc2ccccn2)[C@H](CO)O1)NCCc1ccccc1 | -6.06% |
| CCC(=O)N1[C@H](CO)[C@H](c2ccccc2)[C@@H]1CN(CC)C(=O)c1cccc(F)c1 | -8.04% |
| CCCNC(=O)Nc1ccc2c(c1)C(=O)N(C)C[C@H](OC)[C@@H](C)CN(C(=O)C1CCOCC1)[C@H](C)CO2 | 23.2% |
| CCCNC(=O)Nc1ccc2c(c1)C(=O)N(C)C[C@@H](OC)[C@H](C)CN(C(=O)C1CCOCC1)[C@@H](C)CO2 | -4.92% |
| COCC(=O)N1[C@H](C#N)[C@@H](c2ccccc2C2=CCCC2)[C@@H]1CO | -0.072% |
| CO[C@H]1CN(C)C(=O)c2cc(NC(C)=O)ccc2OC[C@H](C)N(Cc2ccncc2)C[C@H]1C | -11.2% |
| CO[C@H]1CN(C)C(=O)c2cc(NC(C)=O)ccc2OC[C@H](C)N(Cc2ccncc2)C[C@@H]1C | -6.15% |
